# Source: PubChem (National Center for Advancing Translational Sciences (NCATS))
# Sm TGR block – S. mansoni TGR enzyme inhibition; purified TGR, DTNB reduction, TNB absorbance 405 nm; Potency, µM (top dose mostly 114 µM), hits mostly inhibitors; 360,000 compounds, 3% hits; AID 485364; note: nearly all actives have a fitted effect of over 60% in size
#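 First, TGR (20 nM dispensed) and NADPH were mixed with compound. Second, a 15 min room-temperature incubation followed. Third, further NADPH and then DTNB were added to start the reaction. Finally, TNB absorbance was monitored kinetically.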
# CHX counter – affects cycloheximide protein synthesis inhibition readout, counter-screen; max response, %; cell reporter, cycloheximide protein synthesis inhibition counterscreen; 300,000 compounds, 12% hits; in the data active = max response mostly above about 13%, no sharp cut-off; inactive = mostly below about 14%; note: read at 38.3 µM for the half of the compounds with a filed dose
# Tb PYK inh – T. brucei pyruvate kinase inhibition; Q57TT1; TbPYK enzyme, Kinase-Glo Plus ATP luminescence, 45 min; Potency, µM (doses to about 76.8 µM), most hits filed as inhibitors; 410,000 compounds, 0.12% hits; AID 624173; note: nearly all actives have a fitted effect of over 50% in size
#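 Readout: single end-point luminescence (Kinase-Glo Plus, 10 min). Reaction conditions were TbPYK/substrate plus 130 uM ADP, 45 min at RT, pH 7.2 TEA buffer. No-enzyme wells served as controls, and data were normalized before concentration-response fitting.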
# FBPA Giardia inh – blocks Giardia fructose-bisphosphate aldolase activity; AID 2451; A8B2U2; purified Giardia FBPA; 290,000 compounds, 0.71% hits; Potency, µM (highest dose often 59.6 µM), hits mostly inhibitors; note: nearly all actives have a fitted effect of over 55% in size
# Target sequence (A8B2U2 whole entry, looked up): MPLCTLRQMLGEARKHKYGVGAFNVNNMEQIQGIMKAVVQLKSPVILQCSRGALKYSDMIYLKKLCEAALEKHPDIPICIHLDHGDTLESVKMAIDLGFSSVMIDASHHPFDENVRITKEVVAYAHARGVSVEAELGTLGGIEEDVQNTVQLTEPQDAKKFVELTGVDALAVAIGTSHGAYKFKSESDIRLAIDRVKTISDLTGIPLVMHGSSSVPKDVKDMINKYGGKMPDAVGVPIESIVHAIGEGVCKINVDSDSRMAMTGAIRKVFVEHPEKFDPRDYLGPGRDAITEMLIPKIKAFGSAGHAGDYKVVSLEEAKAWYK
#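 Giardia FBPA (40 nM reagent) was preincubated 10 min at RT with compound (up to 57.5 uM final), then substrate plus GAPDH/TPI/NAD/arsenate coupling system with diaphorase/resazurin was added; resorufin fluorescence (525/598 nm) was read after 20 min.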
# Shiga toxin inh – inhibitors of Shiga toxin in Vero cells | AID 2315 | Vero cells, Shiga toxin protein synthesis inhibition reporter | inhibition, % at 38.7 µM | 290,000 compounds, 9.2% hits; in the data active = inhibition mostly above about 28%, no sharp cut-off; inactive = mostly below about 43%
# LmPK inhibitor – LmPK (Leishmania mexicana) enzyme inhibition. Q27686. purified LmPK, Kinase-Glo ATP luminescence, 1 h. Potency, µM (top dose mostly 57.5 µM), hits mostly inhibitors. 290,000 compounds, 0.37% hits. AID 1721
#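 Purified LmPK (0.1 nM) converted ADP (0.1 mM) to ATP with PEP (0.5 mM) in imidazole buffer pH 7.2 with KCl and MgCl2, 1 h at room temperature. ATP was read by Kinase-Glo luminescence; data normalized to uninhibited and no-enzyme controls.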
# Numbers stand for hits; i = inactive; ? = inconclusive; nt = no result given; [ ] = another dose, or the depositor's remark. The full list was thinned out, with hits kept by preference. Unless noted, calls come from the whole dose curve; as a rule, active = well fitted curve in the direction sought with a large enough effect; inconclusive = small, poorly fitted or top-dose-only effect, or another doubt; inactive = no such curve, though single readings can be large; an effect the other way counts as inactive or inconclusive.
SMILES,Sm TGR block,CHX counter,Tb PYK inh,FBPA Giardia inh,Shiga toxin inh,LmPK inhibitor
COCCCNC(=O)CS(=O)Cc1nc(-c2cccc(C)c2)oc1C (stereo not given),?,nt,i,nt,nt,nt
CCN(CC)CCNc1oc(-c2ccccc2)nc1S(=O)(=O)c1ccccc1,nt,nt,i,nt,nt,nt
CCc1ccc(C(=O)COC(=O)c2ccccc2OC)cc1,i,43,i,nt,133,?
Cc1c(/C(O)=C2/C(=O)C(=O)N(CCN3CCOCC3)C2c2ccccn2)cnn1-c1ccccc1 (stereo not given),22µM,28,i,?,50,i
COc1cc(CNCc2ccccn2)ccc1OCc1cccc(Cl)c1,i,24.8,i,?,i,i
S=C(NC1CC1)N1CCc2ccccc2C1,i,i,i,i,i,i
CSc1ncc(C(=O)Nc2cc(Cl)ccc2C)c(-c2ccccc2)n1,i,nt,i,nt,nt,nt
COc1ccccc1NC(=O)CSc1nccc(-c2ccco2)n1,25µM,nt,i,nt,nt,nt
COC(=O)c1sccc1N/N=C/c1ccc(OC)c(OC)c1OC,i,47,i,i,39,i
CCn1nc(C)c(/C=N/NC(=O)Cn2nccc2C)c1C,i,37,i,i,72,i
O=C(NCc1ccccc1)NC1CCCCC1,i[11.4 µM],38.5,i,i,41.8,i
COc1ccc(/C=C/c2nc(-c3ccccc3O)n[nH]2)cc1OC,i,20,i,i,23,i
CC(=O)c1cccc(NC(=O)CCCSc2ccccc2)c1,?,i,i,i,20,i
O=C(O)CNC(=O)/C=C/c1c(Cl)cccc1Cl,i,i,i,i,i,i
COc1ccc2c(c1)C(=O)[C@@H](OC(=O)NCc1ccco1)[C@H](c1ccc(OC)c(Br)c1)O2,nt,nt,nt,i,nt,nt
Cc1cccc2sc(N(Cc3cccnc3)C(=O)C3COc4ccccc4O3)nc12 (stereo not given),i,nt,i,nt,nt,nt
OC(CNCCc1ccc(C(F)(F)F)cc1)COC(c1ccccc1)c1ccccc1 (stereo not given),i,i,i,?,i,i
Oc1ccc2ccccc2c1C=Nc1ccccc1-c1nc2ccccc2[nH]1,?,43,i,?,59,i
CCC(=O)NCCc1nc2cc(NC(=O)c3ccc(F)cc3)ccc2n1C,i,43,i,i,89,i
CCN1C(C(=O)c2ccccc2)=C(OC(=O)COc2ccc(C)cc2)c2ccccc2S1(=O)=O,10µM,nt,i,nt,nt,nt
COc1ccc(-c2nc(C)c(CCNC(=O)c3ccco3)s2)cc1,i,nt,i,nt,nt,nt
COc1ccc(/C=C/C(=O)Nc2cccnc2Cl)cc1,i,42,i,i,60,i
CCCN1C(=O)c2ccccc2NC1c1ccc(OC)c(CSc2ccccn2)c1 (stereo not given),i,i,i,i,i,i
Cc1ccc(/C=C2/C(=O)NC(=O)N(CC3CCCO3)C2=O)s1 (stereo not given),i,i,i,i,97,i
COc1cccc2sc3ccc(C#CC4(N)CCCCC4)cc3c(=O)c12,i,32.0,i,i,64.1,i
SMILES,Sm TGR block,CHX counter,Tb PYK inh,FBPA Giardia inh,Shiga toxin inh,LmPK inhibitor
c1ccc2c(-c3cnn4cc(-c5ccc(N6CCNCC6)cc5)cnc34)ccnc2c1,nt,nt,i,nt,nt,nt
C=CCNC(=O)c1ccncc1,i,i,i,i,i,i
CCCN(CCC)S(=O)(=O)c1ccc(C(=O)N2CCn3c4c(c5cc(C)ccc53)CCCC42)cc1 (stereo not given),i,nt,i,nt,nt,nt
O=C(Nc1ccc(CN2CCCCC2)cc1)c1cccc(F)c1,i,31.4,i,i,39.5,i
CCc1ccccc1N1CC(c2nc3ccccc3n2CCC2CCCCC2)CC1=O (stereo not given),i,nt,i,nt,nt,nt
COc1ccc(-c2nc3c(c4c2C[C@H](c2ccccc2)OC4)CN(C(=O)Cc2cccs2)CC3)c(C)c1,nt,nt,nt,i[12.9 µM],nt,i[11.5 µM]
CCc1ccccc1N(C)C(=O)Nc1cn(CC(C)C)c(=O)c2ccccc12,i,nt,i,nt,nt,nt
CCOC(=O)C(C(=O)OCC)N(Cc1cc(OC)ccc1OC)C(=O)C1CC(CO[Si](C)(C)C(C)(C)C)=CN1C(=O)OC(C)(C)C (stereo not given),nt,i,nt,i,i,nt
COc1ccc(C2C(=O)c3ccccc3C2=Nc2ccc(Br)cc2)cc1 (stereo not given),?,i,i,i,i,i
